Compounds with a hit are over-represented: about 6.6% of the library has one in this group of screens.
BoNT F protease: inhibitors of Botulinum neurotoxin F light chain protease; hit rate 0.22% among 360,000; AID 588497; Multiplex microsphere protease cleavage assay, flow cytometry; inhibition, % at 10 µM; in the data active = inhibition above about 35%, passing the limit was not always enough; inconclusive = no clear call, values can overlap the other calls; note: plate controls were buffer without enzyme for full effect and enzyme alone for no effect
Bead autofluor: flagged as autofluorescent in microsphere protease counterscreen | hit rate 3.1% among 360,000 | compound autofluorescence counterscreen, microsphere flow cytometry; hits give high values | fluorescence intensity (concentration not given with the values); in the data active = fluorescence intensity above about 16000; inconclusive = no clear call, values can overlap the other calls
Anthrax LF prot: anthrax lethal factor protease inhibition | P15917 | multiplex microsphere protease cleavage assay, LF | inhibition, % at 10 µM | hit rate 0.12% among 360,000 | AID 588501; note: plate controls were buffer without enzyme for full effect and enzyme alone for no effect
Mtb FBA inh: inhibits M. tuberculosis FBA enzyme; hit rate 2.3% among 360,000; inhibition, % at 1 µM; purified M. tuberculosis FBA, fluorescence read-out; in the data active = inhibition above about 27%;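 note: 0% = vehicle and 100% = reference inhibitor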
Target sequence (P9WQA3 whole entry, looked up): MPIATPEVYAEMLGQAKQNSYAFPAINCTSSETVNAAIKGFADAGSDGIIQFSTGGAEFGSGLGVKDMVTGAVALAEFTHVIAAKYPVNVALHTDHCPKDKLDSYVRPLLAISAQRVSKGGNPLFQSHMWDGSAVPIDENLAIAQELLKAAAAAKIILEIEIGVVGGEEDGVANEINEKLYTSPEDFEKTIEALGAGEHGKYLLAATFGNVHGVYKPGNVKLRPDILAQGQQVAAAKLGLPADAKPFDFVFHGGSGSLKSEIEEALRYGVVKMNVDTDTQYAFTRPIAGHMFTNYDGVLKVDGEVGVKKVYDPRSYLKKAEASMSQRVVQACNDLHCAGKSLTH
GDH-TPI counter: counter-screen for M. tuberculosis FBA inhibitors: GDH-TPI coupled enzymes; GDH-TPI coupled enzyme counterscreen, NADH absorbance; hit rate 1.2% among 360,000; inhibition, % at 4.8 µM; in the data active = inhibition above about 30%;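 note: 0% = DMSO wells and 100% = wells lacking the enzyme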
BoNT A protease: BoNT A light chain protease inhibition | multiplex microsphere protease substrate cleavage, flow cytometry | inhibition, % at 10 µM | hit rate 0.17% among 360,000 | AID 588499; note: plate controls were buffer without enzyme for full effect and enzyme alone for no effect
An asterisk follows results filed as active; ? = inconclusive; . = no result shown. Cut-off read from the data, not from the text of the source, unless noted: active = inhibition above about 30%; inconclusive = no clear call, values can overlap the other calls; inactive = below that.

SMILES | BoNT F protease | Bead autofluor | Anthrax LF prot | Mtb FBA inh | GDH-TPI counter | BoNT A protease
Cc1cccc(C)c1-n1nnnc1C1c2ccccc2C(=O)N1CCCN1CCOCC1 (stereo unspecified) | 1 | 6093 | -2 | . | . | 1
CC(=O)Nc1nc2n(n1)C(c1ccccc1)C=C(c1ccccc1)N2 (stereo unspecified) | -4 | 10691 | -4 | 50* | 6 | -1
CN1C(=O)C(c2nnc(Nc3cccc4ccccc34)s2)C2CC1(C)Oc1ccccc12 (stereo unspecified) | -22 | 9649 | -3 | 1 | 5 | -1
Cc1cccc(OCCSc2nnc(-c3ccoc3C)n2C)c1 | -1 | 20328* | -1 | 0 | 11 | ?
CCOP(=O)(c1ccc(N(C)C)cc1)C(O)c1ccccc1OC (stereo unspecified) | 5 | 18542* | -12 | -1 | -1 | ?
CCCOc1ccc(CSc2nc3ccccc3[nH]2)cc1 | 3 | 22003* | -5 | -1 | 0 | ?
Cc1cc([N+](=O)[O-])nn1Cc1ccc(C(=O)N/N=C/c2ccc(O)cc2O)cc1 | -4 | 10448 | -2 | -1 | 44* | -1
O=C(CN1C(=O)c2cccnc2C1=O)c1ccccc1 | -6 | 20963* | 0 | 0 | -18 | -3
COc1cccc(S(=O)(=O)Nc2ccc(C(=O)N3CCN(C(=O)c4ccco4)CC3)cc2)c1 | 5 | 18332* | -9 | 2 | -4 | 5
CCN(CC)S(=O)(=O)c1ccc(F)cc1 | -2 | 17034* | 0 | 4 | 12 | ?
O=C1C=CC2=C3c4cc(O)c(O)cc4CC3(O)COC2=C1O (stereo unspecified) | -47 | 4165 | -10 | 1 | 20 | -8
CN1CCCC1=Nc1ccccc1 | -1 | 3747 | 5 | 0 | 7 | 0
O=C(NC1(C(F)(F)F)NC(=O)N(Cc2cccnc2)C1=O)c1ccncc1 (stereo unspecified) | 0 | 13028 | -1 | -4 | -10 | 0
CC(=C/c1ccccc1)/C=N/Nc1nc(N2CCCCC2)nc(N2CCCCC2)n1 | -4 | 3730 | -1 | 3 | 4 | -1
Cc1cccc(OCCC(=O)NCC(=O)Nc2cccc(C)c2C)c1 | 0 | 2307 | 1 | -5 | 1 | 1
CCc1ccc(CCC(=O)Nc2sc(C)c(C)c2C(=O)OC)o1 | -3 | 21036* | -5 | 0 | -4 | -1
O=C(Nc1nccs1)c1cnc2sccn2c1=O | 2 | 2762 | -1 | 1 | 45* | 0
CC(C)(C)c1nc(N2CCN(C(=O)c3ccco3)CC2)c2nnn(Cc3ccccc3)c2n1 | -5 | 8630 | -4 | -5 | -13 | 0
Cc1ccc(Nc2c([N+](=O)[O-])c(=O)n(C)c3ccccc23)cc1C | 3 | 21534* | 2 | -2 | 7 | 6
COc1ccc(C(=O)N/N=C/c2sc(=O)n(Cc3cccc(C(=O)O)c3)c2Cl)cc1 | 1 | 5402 | -1 | -5 | 36* | 0
COc1cc(S(=O)(=O)Nc2ccccc2C(=O)N2CCCCC2)ccc1NC(C)=O | -44 | ? | -6 | 0 | 2 | -36
c1ccc(N2CCN(c3ccccc3)C2c2cccs2)cc1 | -7 | 22528* | -2 | 0 | 27 | -1
CC(C)C(=O)Nc1nc(-c2ccccc2)ns1 | 3 | 22460* | -7 | 1 | 12 | ?
Cc1ccc2c(CN3CCCCC3)cc(=O)oc2c1C | -9 | 4076 | -6 | -1 | 3 | -2
CCc1ccccc1N1C(=O)c2cccc3c(N4CCOCC4)c([N+](=O)[O-])cc(c23)C1=O | -11 | 24654* | -6 | 2 | 17 | -5
SMILES | BoNT F protease | Bead autofluor | Anthrax LF prot | Mtb FBA inh | GDH-TPI counter | BoNT A protease
O=C(O)c1ccc(SCc2ccccc2)nc1 | ? | 3632 | -4 | 1 | -7 | 0
CNC(=O)Oc1cccc(-c2cn3cc(Cl)ccc3n2)c1 | -6 | 2019 | -2 | 6 | 11 | -1
COCCCn1c(=O)/c(=C\c2cccc(OC)c2OC)s/c1=C(/C#N)C(=O)Nc1ccc(C(=O)O)cc1 | -2 | 4571 | -4 | -2 | 40* | 0
CC(=O)Nc1ccc(/C=N/Nc2nc3ccccc3[nH]2)cc1 | -8 | 2639 | -2 | -5 | 38* | 0
Cc1cc(NC(=O)NC2(C(F)(F)F)Oc3ccc(Cl)cc3O2)no1 (stereo unspecified) | 0 | 16576* | -3 | -2 | 5 | -1
CCN1CCN(CC(=O)N2N=C(c3cccs3)CC2c2ccc(C)cc2)C(=O)C1=O (stereo unspecified) | 5 | 5172 | -5 | 4 | 13 | -1
O=C(NC1CCCCC1)C1CCCN1S(=O)(=O)c1ccc(Cl)cc1 (stereo unspecified) | -3 | 3631 | -1 | -5 | 1 | -1
O=C(/C=C/c1cn(-c2ccccc2)nc1-c1ccc2c(c1)OCCO2)NCCO | 0 | 4592 | 0 | 6 | 5 | 1
O=C(N/N=C/c1cccc(Br)c1)c1ccc(Cn2cc(Br)cn2)o1 | -10 | 2500 | -2 | 0 | 6 | 0
O=C(CCC1CCCN(C(=O)c2ccc3[nH]ccc3c2)C1)N1CCN(c2ccccn2)CC1 (stereo unspecified) | 5 | 3359 | 1 | 12 | 2 | 0
C=CCOc1ccc(/C=C2\SC(N)=NC2=O)cc1OC | -2 | 3665 | 9 | 1 | 30 | 1
C/C(=N\NC(=O)Cc1csc(N2CCOCC2)n1)c1ccccc1 | -10 | 21300* | -4 | -2 | 7 | ?
O=C(NCCCCCCNC(=O)C1CCCC1)C1CCCC1 | 0 | 21472* | -3 | -3 | 6 | ?
CC(C)(C)c1cc(NC(=O)COc2ccc(Br)cc2)n(-c2ccccc2)n1 | 1 | 6683 | -1 | 0 | 1 | 0
O=C(NCc1ccco1)c1ccccc1NS(=O)(=O)c1ccc(Br)s1 | 0 | 22236* | -4 | 0 | -11 | 0
COc1ccc(-c2csc(N(CC3CCCO3)C(=O)c3cccs3)n2)cc1 (stereo unspecified) | -4 | 22735* | -2 | 0 | 11 | ?
COc1ccccc1NC(=O)C1=C(C)NC(SCC(=O)Nc2ccc(C(=O)O)cc2)=C(C#N)C1c1cccs1 (stereo unspecified) | -1 | ? | -7 | 4 | 20 | 0
Cc1sc(NC(=O)c2ccco2)c(C(c2cccnc2)N2CCCC2)c1C (stereo unspecified) | 1 | 8333 | 4 | 1 | 31* | 0
O=S(=O)(c1ccccc1)c1cnc(-c2cccnc2)nc1-c1ccccc1 | -1 | 22391* | -1 | 2 | 5 | 0
COc1ccc(C)cc1NC(=O)COCC(=O)O | 0 | 20410* | 0 | 0 | -6 | 0
Cn1ccnc1Sc1nc(Nc2cccc(Cl)c2)nc(N2CCOCC2)n1 | -2 | 22665* | -4 | -1 | -6 | 0
Cc1ccc(NC(=O)CSc2nnc(-c3cccs3)n2Cc2ccco2)cc1 | -12 | 11600 | -1 | 2 | 5 | -1
COc1ccccc1N1CCN(/N=C/C=C/c2ccccc2[N+](=O)[O-])CC1 | . | . | . | -4 | 10 | .
Cc1ccccc1NC(=S)N/N=C/c1ccc(O)cc1O | -3 | 3734 | -4 | 2 | 56* | -1

Bioassay records (PubChem)
